Bioassay records from PubChem.
Sm TGR inh – blocks Schistosoma mansoni thioredoxin glutathione reductase; Q962Y6; purified TGR, DTNB reduction, TNB absorbance 405 nm; Potency, µM (titrated, usually from 114 µM), for the others: at the top dose activity change, negative = inhibition, most hits filed as inhibitors; 360,000 tested, 3% active; AID 485364; also: potency is read from the fitted curve at half-maximal effect; nearly all actives have a fitted effect of over 60% in size
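First, TGR (20 nM dispensed) and NADPH were mixed with compound. Second, a 15 min room-temperature incubation followed. Third, further NADPH and then DTNB were added to start the reaction. Finally, TNB absorbance was monitored kinetically.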
Pf growth 48h – P. falciparum growth inhibition at 48 hours (one generation); P. falciparum luciferase growth in erythrocytes, 48 h; Potency, µM (top dose mostly 28.7 µM), inactives show at the highest dose activity change, negative = inhibition, usual class: inhibitors; AID 504832; 310,000 tested, 5.9% active; also: potency is read from the fitted curve at half-maximal effect
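Compounds are pin-transferred into medium, infected erythrocytes (2% hematocrit, 0.1% parasitemia final) are added, and plates sit one parasite generation at 37 C in 5% CO2. Detection reagent is then added and luminescence measured.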
Giardia FBPA inh – blocks Giardia fructose-bisphosphate aldolase activity; A8B2U2; purified Giardia FBPA; Potency, µM (doses to about 59.6 µM), for the others: top-dose activity, negative = inhibition, usual class: inhibitors; 290,000 tested, 0.71% active; also: potency is read from the fitted curve at half-maximal effect; nearly all actives have a fitted effect of over 55% in size
Target sequence (A8B2U2 whole entry, looked up): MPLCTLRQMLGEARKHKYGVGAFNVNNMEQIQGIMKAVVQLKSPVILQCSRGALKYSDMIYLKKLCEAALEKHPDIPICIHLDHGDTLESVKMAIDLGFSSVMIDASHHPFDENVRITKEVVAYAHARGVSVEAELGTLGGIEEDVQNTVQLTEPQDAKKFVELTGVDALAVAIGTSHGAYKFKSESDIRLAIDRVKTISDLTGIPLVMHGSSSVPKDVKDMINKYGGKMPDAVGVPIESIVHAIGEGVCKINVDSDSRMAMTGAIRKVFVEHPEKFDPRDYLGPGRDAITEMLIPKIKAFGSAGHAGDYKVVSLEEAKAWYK
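Giardia FBPA (40 nM reagent) was preincubated 10 min at RT with compound (up to 57.5 uM final), then substrate plus GAPDH/TPI/NAD/arsenate coupling system with diaphorase/resazurin was added; resorufin fluorescence (525/598 nm) was read after 20 min.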
HCMV antiviral – human cytomegalovirus inhibition; HFF cells, HCMV-luciferase reporter, 72 h; stronger effect = lower value; AID 1259415; 410,000 tested, 4.5% active; activity change, negative = inhibition, % at 57.5 µM; in the data active = activity change below about -60%; inconclusive = no clear call, values can overlap the other calls; inactive = above about -39%
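Two compound doses tested in HFFs infected with HCMV-luciferase, MOI 1 PFU/cell, 72 h at 37C. Lysate luminescence read with OneGlo; data normalized against buffer-only and 10uM Salinomycin inhibitor controls.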
Pf growth 96h – P. falciparum growth inhibition at 96 hours. 320,000 tested, 6.9% active. Potency, µM (series often up to 28.7 µM), without a hit: at the highest dose activity change, negative = inhibition, actives largely listed as inhibitors. P. falciparum luciferase reporter growth, 96 h; also: potency is read from the fitted curve at half-maximal effect
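Delayed-death screen, second-generation endpoint: infected erythrocytes, 2% hematocrit, 0.05% parasitemia final; 96 hours at 37 C, 5% CO2; luciferase detection reagent; luminescence decrease equals reduced growth.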
* marks the source's active call; other numbers are inactive results; ! = not active in a repeat. An excerpt weighted towards active compounds, which were near 14% of everything screened. Unless noted, calls follow the shape of the dose curve; as a rule, active = well fitted curve in the direction sought with a large enough effect; inconclusive = small, poorly fitted or top-dose-only effect, or another doubt; inactive = no such curve, though single readings can be large; an effect the other way counts as inactive or inconclusive. % is scaled to controls: 0 for no effect and ±100 for the full control effect.

Results for CC(C)c1ccc(NC2CCCN(C(=O)c3n[nH]c4c3CCC4)C2)cc1 (stereo not drawn) ?
Sm TGR inh: -9%; Pf growth 48h: -17%; Giardia FBPA inh: 18%; HCMV antiviral: -23; Pf growth 96h: inconclusive

How did CN(C(=O)CSc1nc(O)cc(=O)n1C1CCCC1)c1ccccc1 do in these assays?
Sm TGR inh: 7%; Pf growth 48h: inconclusive; Giardia FBPA inh: -21%; HCMV antiviral: -18; Pf growth 96h: 1.7µM*

Results for CCOC(=O)c1ccc(NC(=O)CSc2nc(-c3ccc(F)cc3)cc(C(F)(F)F)c2C#N)cc1 ?
Sm TGR inh: 4%; HCMV antiviral: -19

What do the screens show for `N=c1n(CCN2CCCCC2)c2ccccc2n1CC(O)c1ccco1` (stereo not drawn)?
Sm TGR inh: 5%; Pf growth 48h: inconclusive; Giardia FBPA inh: -2%; HCMV antiviral: -67*; Pf growth 96h: inconclusive

Results for CCN(CC)C(=O)c1sc(N)c(C(=O)OC(C)C)c1C ?
Sm TGR inh: -1%; Pf growth 48h: inconclusive; Giardia FBPA inh: 2%; HCMV antiviral: 12; Pf growth 96h: -9%

What do the screens show for `COc1ccc(CNC(=O)c2cccc(NC(=O)N3CCSc4ncccc43)c2)cc1`?
Sm TGR inh: -6%; HCMV antiviral: inconclusive

What do the screens show for `CCn1cc(S(=O)(=O)NCc2ccc3c(c2)OCO3)cn1`?
Sm TGR inh: inconclusive; Pf growth 48h: 22%; HCMV antiviral: 41; Pf growth 96h: 12µM*

What do the screens show for `O=C(NC(Nc1ncccn1)C(=O)c1ccccc1)c1ccccc1` (stereo not drawn)?
Sm TGR inh: 3%; Pf growth 48h: 37%; Giardia FBPA inh: 22%; HCMV antiviral: 11; Pf growth 96h: -11%

What do the screens show for `N#CC1(NC(=O)CSc2nnc3n2CCCCC3)CCCCC1`?
HCMV antiviral: 15

Results for CCCCS(=O)(=O)Nc1ccc(C)cn1 ?
Sm TGR inh: -17%; Pf growth 48h: 24%; Giardia FBPA inh: 7.9µM*; HCMV antiviral: 56; Pf growth 96h: 18%

How did COc1ccc(Cn2nnnc2CN2CCc3ccccc32)cc1 do in these assays?
Sm TGR inh: -33%; Pf growth 48h: -18%; Giardia FBPA inh: -10%; HCMV antiviral: 50

How did CN1CCN(c2ccc(S(C)(=O)=O)cc2[N+](=O)[O-])CC1 do in these assays?
Sm TGR inh: -9%; Pf growth 48h: 6%; Giardia FBPA inh: 22%; HCMV antiviral: 1; Pf growth 96h: 12µM*

What do the screens show for `COc1ccc2[nH]c(=O)c(C(c3nnnn3CC3CCCO3)N3CCc4ccccc4C3)cc2c1` (stereo not drawn)?
Sm TGR inh: inconclusive; Pf growth 48h: inconclusive; Giardia FBPA inh: -29%; HCMV antiviral: 12; Pf growth 96h: 0%

Results for Cc1cccc(NC(=O)C(Cc2ccccc2)c2nn[nH]n2)c1C (stereo not drawn) ?
Sm TGR inh: inconclusive; Pf growth 48h: inconclusive; Giardia FBPA inh: inconclusive; HCMV antiviral: -27; Pf growth 96h: 8.3µM*

What do the screens show for `Cc1ccc(CNC(=O)CN(c2ccc(Cl)cc2Cl)S(=O)(=O)c2ccccc2)cc1`?
Sm TGR inh: -11%; HCMV antiviral: 3

How did O=C(COC(=O)c1nc(Cl)ccc1Cl)NNC(=O)c1cccs1 do in these assays?
Sm TGR inh: -5%; Pf growth 48h: 16%; HCMV antiviral: -19; Pf growth 96h: 22%

How did CCOc1ccc(CN(CCO)CCO)cc1C(=O)OC do in these assays?
Sm TGR inh: 3%; Pf growth 48h: 8%; Giardia FBPA inh: -6%; HCMV antiviral: 30; Pf growth 96h: 2.1µM*

Results for COC(=O)c1ccc(NC(=O)Cn2c(=O)oc3ccccc32)cc1 ?
Sm TGR inh: 1%; HCMV antiviral: -1

What do the screens show for `Cc1c(Cl)cccc1NC(=S)N1CCN(S(=O)(=O)c2cccs2)CC1`?
Sm TGR inh: -1%; Pf growth 48h: 1.9µM*; Giardia FBPA inh: -5%; HCMV antiviral: -22; Pf growth 96h: inconclusive

What do the screens show for `CC(C)NCC(O)COc1ccc(CCOCC2CC2)cc1` (stereo not drawn)?
Sm TGR inh: -15%; Pf growth 48h: 13µM*!; Giardia FBPA inh: 3%; HCMV antiviral: -37; Pf growth 96h: 3.4µM*!

Results for Cc1c(C(=O)NCc2cccs2)sc(=O)n1Cc1ccc(S(C)(=O)=O)cc1 ?
HCMV antiviral: -31

What do the screens show for `COC(=O)CC(c1ccc(C#N)cc1)n1c(C)ccc1C` (stereo not drawn)?
Sm TGR inh: inconclusive; Pf growth 48h: 9.3µM*; Giardia FBPA inh: -1%; HCMV antiviral: -13; Pf growth 96h: 13µM*

Results for C=CCC(NCc1ccco1)c1ccc(OC)cc1OC (stereo not drawn) ?
Sm TGR inh: -10%; Pf growth 48h: -12%; Giardia FBPA inh: 0%; Pf growth 96h: 10µM*

What do the screens show for `Cc1ccc(Nc2nc(N)c([N+](=O)[O-])c(NCc3ccco3)n2)cc1C`?
Sm TGR inh: -3%; Pf growth 48h: -81%; Giardia FBPA inh: -9%; HCMV antiviral: 43; Pf growth 96h: inconclusive

How did Cc1cccc(N(CC(=O)NCc2ccco2)S(=O)(=O)c2ccccc2)c1 do in these assays?
HCMV antiviral: -28

What do the screens show for `CCN1CCN(Cc2ccc(NC(=O)c3cc(NC(=O)C(=O)c4c[nH]c5ccccc45)cc(OC)c3)cc2C(F)(F)F)CC1`?
Sm TGR inh: -19%; Pf growth 48h: 0.37µM*; Giardia FBPA inh: 0%; HCMV antiviral: -101*; Pf growth 96h: 0.13µM*

How did Cc1ccc(CNC(=O)CCS(=O)(=O)c2cc3c(cc2Cl)NC(=O)CO3)cc1 do in these assays?
Sm TGR inh: -8%; Pf growth 48h: inconclusive; Giardia FBPA inh: 10%; HCMV antiviral: -105*!; Pf growth 96h: -14%

What do the screens show for `COc1ccccc1CNc1cc(-c2ccccc2)nc2nncn12`?
Sm TGR inh: 35µM*; HCMV antiviral: -87*

What do the screens show for `CCCc1c(-c2ccc(Cl)cc2)ncn1CCc1ccccc1OC`?
HCMV antiviral: -61*
